Inconclusive results are not listed. Where a call stands in place of a potency, no number is given. Values without a mark were called inactive. The source made the active and inactive calls. The call rests on the fitted dose curve; in most records, active means well fitted cell-killing curve with a large enough effect in the repeat runs; inconclusive means weak or mixed curves, or effect the other way; inactive means no such curve, though single readings can be large or run the other way.
Assay: qHTS assay to identify small molecule agonists of the RXR signaling pathway - cell viability counter screen (AID 1159529); further: nearly all actives have a fitted effect of over 50% in size
Settings: RXR-alpha-bla HEK293T viability, CellTiter-Glo, 16 h; series mostly up to 76.8 µM
Source text: National Center for Advancing Translational Sciences [NCATS]
NIH Chemical Genomics Center [NCGC]
U.S. Environmental Protection Agency [EPA]
National Institutes of Environmental Health Sciences [NIEHS]
National Toxicology Program [NTP]
U.S. Food and Drug Administration [FDA]
The Retinoid X receptor (RXR), a nuclear hormone receptor expressed in liver, spleen, placenta, epidermis, central nervous system. These receptors are able to form homo and heterodimers with other nuclear receptors and due to this heterodimerizing ability, RXR functions as master regulators producing diverse physiological effects. Three subtypes of RXR exist; alpha, beta and gamma. Retinoid X receptor alpha (RXR-alpha) has potential roles in metabolic signaling pathways, skin alopecia, dermal cysts, cardiac development, insulin sensitization etc. Therefore screening environmental chemicals on RXR-alpha signaling can be used for the studies focused on such therapeutic applications. For quantification of RXR-alpha ligands signaling, GeneBLAzer RXR alpha-UAS-bla HEK 293T (Life Technologies, Carlsbad, CA) cells containing a beta-lactamase reporter-gene under control of Retinoid X receptor-alpha response element were used to screen Tox21 10K library. The cytotoxicity of the Tox21 compound library against the RXR-alpha HEK 293T cell line was tested in parallel by measuring cell viability using CellTiter-Glo assay (Promega Corporation, Madison, WI) in the same wells.
Tox21 Assay Protocol Summary:
RXR-alpha HEK 293T cells were dispensed at 2,000 cells/6 uL of assay medium containing 2% charcoal-stripped FBS using a Multidrop Combi (ThermoFisher Scientific, Waltham, MA) dispenser. The assay was performed in black wall/clear-bottom 1536-well plates (Greiner Bio-One North America Inc. Monroe, NC). Tetraoctyl ammonium bromide was used as a positive control in the cytotoxicity screen. After the assay plates were incubated at 37 C and 5% CO2 for 5 hr, 23 nL of compounds dissolved in DMSO, positive control or DMSO only were transferred to the assay plate by a Pintool station (Kalypsys, San Diego, CA). The assay plates were incubated at 37 C and 5% CO2 for 16 hr. One uL of LiveBLAzer B/G FRET substrate (Life Technologies) was added using a Flying Reagent Dispenser (FRD) (Aurora Discovery, San Diego, CA) and the plates were incubated at room temperature for 2 hr. Fluorescence intensity (405 nm excitation, 460/530 nm emission) was measured using an Envision plate reader (PerkinElmer, Shelton, CT). For cytotoxicity, 4 uL/well of CellTiter-Glo reagent was added into the assay plates using an FRD. After 30 min incubation at room temperature, the luminescence intensity was measured using a ViewLux plate reader (PerkinElmer).

Which Potency does the source give for `COc1cccc([C@@]2(O)CCCC[C@@H]2CN(C)C)c1` here?
The Potency was “inactive”.

For `O=c1[nH]oc2c1CCNC2`, which Potency is on record?
Its Potency is “inactive”.

Which Potency does the source give for `N=C(N)[Se]` here?
The Potency was “inactive”.

For `NNC(N)=O`, which Potency is on record?
Its Potency is “inactive”.

Which Potency does the source give for `CC(C)NCC(O)c1ccc([N+](=O)[O-])cc1` (stereo not given) here?
The Potency was “inactive”.

Which Potency does the source give for `BrCc1ccc(Br)cc1` here?
Its Potency is “inactive”.

Which Potency does the source give for `Clc1ccc(C(Cl)(Cl)Cl)cn1` here?
The Potency was “inactive”.

For `CCC1(c2ccccc2)CCC(=O)NC1=O` (stereo not given), which Potency is on record?
Its Potency is “inactive”.

With `CN1C(=O)COc2c(C(=O)NC3CN4CCC3CC4)cc(Cl)cc21` (stereo not given) as the molecule, how does the Potency read?
The Potency was “inactive”.

With `Cc1ccc(-c2nc3ccc(C)cn3c2CC(=O)N(C)C)cc1` as the molecule, how does the Potency read?
The Potency was “inactive”.

With `NC(=O)CS(=O)C(c1ccccc1)c1ccccc1` (stereo not given) as the molecule, how does the Potency read?
The Potency was “inactive”.

For `CCOC(=O)N(C)N=O`, which Potency is on record?
Its Potency is “inactive”.

For `CC(C)(N)Cc1ccccc1Cl`, which Potency is on record?
The Potency was “inactive”.

Which Potency does the source give for `Cc1ccc(Cl)c(O)c1` here?
Its Potency is “inactive”.

Which Potency does the source give for `CN(C)C(=O)Oc1cc(OC(=O)N(C)C)cc(C(O)CNC(C)(C)C)c1` (stereo not given) here?
The Potency was “inactive”.

With `S=C=S` as the molecule, how does the Potency read?
The Potency was “inactive”.

For `O=C(Cl)C(Cl)Cl`, which Potency is on record?
The Potency was “inactive”.

Which Potency does the source give for `CC(Cc1ccccc1)NCCCCl` (stereo not given) here?
Its Potency is “inactive”.

For `O=C1CC(=O)NC(=O)N1`, which Potency is on record?
Its Potency is “inactive”.

With `CCC(C(N)=O)N1CCCC1=O` (stereo not given) as the molecule, how does the Potency read?
Its Potency is “inactive”.

With `CC(=O)OCC1=C(C(=O)O)N2C(=O)[C@@H](N)[C@H]2SC1` as the molecule, how does the activity change, negative = cytotoxicity read?
The activity change, negative = cytotoxicity was -9.25% [at 15.8 µM].

With `ClC(Cl)(Cl)Cl` as the molecule, how does the Potency read?
The Potency was “inactive”.

Which Potency does the source give for `CC[C@H](O)C(C[C@H](C)N(C)C)(c1ccccc1)c1ccccc1` here?
Its Potency is “inactive”.

With `O=[N+]([O-])CCO` as the molecule, how does the Potency read?
The Potency was “inactive”.

With `O=C(NC(=O)c1c(F)cccc1F)Nc1cc(Cl)c(F)c(Cl)c1F` as the molecule, how does the Potency read?
Its Potency is “inactive”.

Which Potency does the source give for `C[C@H](CN1CCOCC1)C(C(=O)N1CCCC1)(c1ccccc1)c1ccccc1` here?
Its Potency is “inactive”.

Which Potency does the source give for `CC(C)c1ccc(O)cc1` here?
The Potency was “inactive”.

Which Potency does the source give for `CCN[C@@H](C)Cc1cccc(C(F)(F)F)c1` here?
The Potency was “inactive”.

Which Potency does the source give for `C[C@]12C=CC(=O)C=C1CC[C@@H]1[C@@H]2CC[C@@]2(C)[C@H]1CC[C@]2(C)O` here?
Its Potency is “inactive”.

Which Potency does the source give for `c1cncc([C@@H]2CCCCN2)c1` here?
The Potency was “inactive”.

Which Potency does the source give for `ClCCCCl` here?
The Potency was “inactive”.

For `ClCCCCCCCl`, which Potency is on record?
The Potency was “inactive”.

For `CCOP(=S)(OCC)SCCl`, which Potency is on record?
Its Potency is “inactive”.

For `CCc1cc(OC)c(C[C@H](C)N)cc1OC`, which Potency is on record?
The Potency was “inactive”.

With `CC[C@@H](CO)NC(=O)[C@@H]1C=C2c3cccc4[nH]cc(c34)C[C@H]2N(C)C1` as the molecule, how does the Potency read?
The Potency was “inactive”.

For `CCOc1cc(OP(=S)(OC)OC)nc(CC)n1`, which Potency is on record?
Its Potency is “inactive”.

With `CCCC[N+](=O)[O-]` as the molecule, how does the Potency read?
The Potency was “inactive”.

With `O=CCCl` as the molecule, how does the Potency read?
Its Potency is “inactive”.

For `O=P(O)(O)c1ccccc1`, which Potency is on record?
Its Potency is “inactive”.

Which Potency does the source give for `CC1=C2[C@H]3OC(=O)[C@@H](C)[C@@H]3CC[C@@]2(C)C=CC1=O` here?
The Potency was “inactive”.

From PubChem BioAssay (Tox21)
